# Unmarked numbers belong to inactive results.
# Experiment: plasmodial surface anion channel blockers, osmotic lysis – cell-based, P. falciparum Indochina, OD700, 18 h, primary screen (AID 1157)
# Settings: P. falciparum Indochina infected erythrocytes, osmotic lysis OD700, 18 h; higher = more signal, called active from +8 up or from −8 down
row,Structure (SMILES),z-score
1,CC[C@@H]1C=C(C(=O)O)[C@H](c2ccc(Br)cc2)N1S(=O)(=O)c1ccc(C)cc1,0.658
2,O=C1c2ccccc2[C@](Cc2ccccc2I)(C(=O)NCCN2CCOCC2)[C@H](c2ccc(CO)cc2)N1Cc1ccccc1Cl,0.818
3,COC(=O)[C@@]1(Cc2ccc(OC)cc2)[C@H]2c3cc(C(=O)N4CCCC4)n(CCN4CNCC4=O)c3C[C@H]2CN1C(=O)c1ccccc1,0.838
4,COC(=O)[C@@]1(Cc2ccc(OC)cc2)[C@@H]2C(=CC(=O)[C@H]2CC(=O)C(=O)N2CCCC2)CN1C(=O)c1ccccc1,1.18
5,C=CCNC(=O)[C@@H]1[C@H]2C(=O)O[C@H](c3ccccc3)[C@H](c3ccccc3)N2[C@H](c2ccc(O)cc2)[C@@]12C(=O)N(C(=O)OCCOC)c1ccc(C#CCNC(N)=O)cc12,-1.18
6,Cc1ccc(S[C@]2(C(=O)NCCCN(C)C)CC(=O)N(Cc3cc(C(F)(F)F)cc(C(F)(F)F)c3)[C@@H]2c2ccc(CO)cc2)cc1,0.327
7,COc1ccc([Si](C)(C)[C@H]2[C@H](CCO)O[C@@]3(C(=O)N(Cc4ccc(N(C=O)c5ccccc5)cc4)c4ccccc43)[C@@H]2C)cc1,1.87
8,[N-]=[N+]=Nc1ccccc1[C@H]1OC(c2ccc(OCCCO)cc2)=N[C@@]1(CCS(=O)(=O)c1ccccc1)C(N)=O,2.16
9,NC(=O)NCC#Cc1ccc2c(c1)[C@]1(C(=O)N2)[C@H](c2ccccc2OCCO)N2[C@H](c3ccccc3)[C@H](c3ccccc3)OC(=O)[C@H]2[C@@H]1C(=O)Nc1nc2ccccc2s1,1.28
10,CCCC=C(CCC)[C@@H](NC(=O)c1cccs1)c1ccc(C(F)(F)F)cc1,-1.39
11,CN(C)C(=O)[C@]1(Cc2ccccc2N=[N+]=[N-])N=C(c2ccc(OCCCO)cc2)O[C@@H]1c1ccccc1N=[N+]=[N-],7.43
12,COC(=O)[C@@]1(Cc2ccc(OC)cc2)[C@H]2c3cc(C(=O)N(C)C)n(Cc4ccccn4)c3C[C@H]2CN1C(=O)c1ccccc1,0.863
13,COC(=O)[C@@]1(Cc2ccc(F)cc2)[C@H]2c3cc(C(=O)N4CCCC4)n(CCCNc4ncc(C(F)(F)F)cc4Cl)c3C[C@H]2CN1C(=O)c1ccccc1,0.863
14,O=C(CS)NCCCCCCNC(=O)[C@@H]1C[C@@H]2C(=O)NCC(=O)N2[C@@H]1c1cccc(OCCO)c1,0.104
15,CCOC(=O)C[C@H]1[C@H](OC(=O)c2ccccc2-c2ccccc2)[C@@H](NC(=O)CC(C)C)c2cc(OCCCO)ccc2N1C(=O)Cc1ccc(OC)cc1,0.207
16,COc1ccc([C@H]2OC[C@@H]3C[C@@H](Cc4ccccc4)C(=O)N32)cc1,0.308
17,COc1ccc(CCNC(=O)[C@@]2(C)c3ccccc3C(=O)N(C(C)C)[C@H]2c2ccc(CO)cc2)cc1,-0.0145
18,C=CCOC(=O)[C@@H]1[C@H]2C(=O)O[C@H](c3ccccc3)[C@H](c3ccccc3)N2[C@H](c2ccc(OCCOC(=O)[C@@H]3C[C@@H]4C(=O)NCC(=O)N4[C@@H]3c3ccc(O)cc3)cc2)[C@@]12C(=O)Nc1ccc(I)cc12,0.398

row,Structure (SMILES),z-score
1,O=C1C[C@@](C(=O)NCCN2CCOCC2)(c2ccc([N+](=O)[O-])cc2)[C@@H](c2ccc(CO)cc2)N1CC12CC3CC(CC(C3)C1)C2,0.548
2,COCCOC(=O)N1C(=O)[C@@]2(c3cc(C#CCC(C(=O)OC)C(=O)OC)ccc31)[C@H](C(=O)Nc1nc3ccccc3s1)[C@H]1C(=O)O[C@H](c3ccccc3)[C@H](c3ccccc3)N1[C@@H]2c1ccccc1OCCO,2.31
3,COC(=O)[C@@]1(Cc2ccccc2)[C@H]2c3cc(C(=O)N(C)C)n(Cc4ccsc4Br)c3C[C@H]2CN1C(=O)c1ccccc1,1.25
4,CC1CC/C=C\[C@H]2OC34C=CCN(C(C)(C)C)C(=O)[C@H]3N(CCO)C(=O)[C@@H]4C2C(=O)O1 (stereo partly specified),0.31
5,C=C(CCCC)/C(=C/C[C@@H](OC(C)=O)c1ccc(OCCO)cc1)c1cnc2ccccc2c1,1.34
6,CC(C)C(O)C1C=CC2C(=O)N(c3ccccc3)C(=O)C2N1Nc1ccc([N+](=O)[O-])cc1 (stereo unspecified),0.779
7,C=C(COC)/C(=C/C[C@H](OC(C)=O)c1ccc(CO)o1)c1cc(C(=O)OC)ccc1OC,-2.07
8,COC(=O)[C@@]1(Cc2ccc(OC)cc2)[C@H]2c3cc(C(=O)N(C)C)n(C)c3C[C@H]2CN1C(=O)c1ccccc1,1.16
9,CCOC(=O)[C@H]1C/C=C/C[C@H](C(=O)OCC)C(=O)O[C@H]2[C@@H](OC)O[C@H](CO)[C@@H](OC(=O)c3c(OC)cccc3OC)[C@@H]2OC1=O,1.2
10,CC(C)NC(=O)[C@@]1(c2ccc([N+](=O)[O-])cc2)CC(=O)N(C2CCCCC2)[C@@H]1c1ccc(CO)cc1I,0.966
11,CN1C(=O)C2C=CC(C(O)c3ccc([N+](=O)[O-])cc3)N(N3CCCCC3)C2C1=O (stereo unspecified),0.9
12,COCCOC(=O)N1C(=O)[C@@]2(c3cc(C#CCNC(N)=O)ccc31)[C@H](C(=O)N1CCN(c3ncccn3)CC1)[C@H]1C(=O)O[C@H](c3ccccc3)[C@H](c3ccccc3)N1[C@@H]2c1ccc(OCCO)cc1,0.778
13,O=C1NC(=O)C2C1C=CC(C(O)c1cc(C(F)(F)F)cc(C(F)(F)F)c1)N2Nc1ccccn1 (stereo unspecified),0.827
14,COCCOC(=O)N1C(=O)[C@@]2(c3ccccc31)[C@H](C(=O)N1CCc3cc(OC)c(OC)cc3C1)[C@H]1C(=O)O[C@H](c3ccccc3)[C@H](c3ccccc3)N1[C@@H]2c1ccc(OCCO)cc1,0.983
15,COC(=O)C(CC#Cc1ccc2c(c1)[C@]1(C(=O)N2)[C@H](C(=O)Nc2nc3ccccc3s2)[C@H]2C(=O)O[C@H](c3ccccc3)[C@H](c3ccccc3)N2[C@@H]1c1ccccc1OCCO)C(=O)OC,1.69
16,CN1C(=O)C2C=CC(C(O)c3ccccc3)N(N(c3ccccc3)c3ccccc3)C2C1=O (stereo unspecified),0.9
17,COC(=O)[C@@]1(CCS(=O)(=O)c2ccccc2)N=C(c2ccc(OCCCO)cc2)O[C@H]1c1ccccc1CN=[N+]=[N-],1.33
18,COC(=O)[C@H](Cc1ccccc1)N1CC2=C[C@@H](C3CC3)n3c(=O)n(C)c(=O)n3[C@H]2[C@@H]1[C@@H](O)Cc1ccccc1,1.58
